Reference: PubChem BioAssay (Tox21)
The source made the active and inactive calls. Calls come from the whole dose curve; as a rule, active = well fitted curve in the direction sought with a large enough effect in the repeat runs; inconclusive = weak or mixed curves; inactive = flat fitted curve, though single readings scatter.

Experiment: qHTS assay to test for compound auto fluorescence at 535 nm (green) in HepG2 cell free culture (AID 720686)
Details: Cell-free medium, green autofluorescence 485/535 nm; series mostly up to 91.3 µM
Source text: U.S. Tox21 Program National Center for Advancing Translational Sciences [NCATS] NIH Chemical Genomics Center [NCGC] U.S. Environmental Protection Agency [EPA] National Institutes of Environmental Health Sciences [NIEHS] National Toxicology Program [NTP] U.S. Food and Drug Administration [FDA] Tox21 Assay Overview: Compound auto fluorescence often interferes with screening of the compound library against various biological targets and signaling pathways. Some of these compounds may have fluorophoric properties. Such properties may interfere with the assay outputs resulting in false positives and/or negatives. To decrease such complications and ensure the compound activities are relevant in terms of biological response, the Tox21 10K compound library was screened for auto fluorescence. From the fluorophores used as reporter signals in our screening assays, the auto fluorescence equivalencies of compounds against three fluorophores have been evaluated: Triamterene, Fluorescein and Rose Bengal sodium for blue, green and red fluorescence, respectively. The fluorescence intensities were measured using Excitation/Emission wavelengths at 405/460nm, 485/535nm and 540/590nm for blue, green and red labels, respectively. This assay includes the green fluorescence data.
Tox21 Assay Protocol Summary: 5 uL of culture medium (MEM containing 10% FBS) per well was dispensed into black wall/clear bottom 1536-well plates using a Multidrop Combi Dispenser (ThermoFisher Scientific, Waltham, MA). After 23 nL compound or DMSO vehicle was transferred into assay plate by a pintool work station (Kalypsys, San Diego, CA), fluorescence intensities in the assay plates were measured by an Envision (PerkinElmer, Shelton, CT) plate reader using three labels for measuring blue, green and red fluorescence at […] 460, 535 and 590nm respectively.
% is set by controls: 0 for no effect and ±100 for the full control effect.

Compound	outcome	fluorescence, % of fluorescein control
C=CCOc1c(Br)cc(C(C)(C)c2cc(Br)c(OCC=C)c(Br)c2)cc1Br	inactive	–
C1CCN2C[C@@H]3C[C@@H](CN4CCCC[C@@H]34)[C@H]2C1	–	0.104% [at 18.6 µM] (inactive)
O=C1c2ccccc2-c2ccccc21	inactive	–
CC(=O)N(CC(O)CO)c1c(I)c(C(=O)NCC(O)CO)c(I)c(C(=O)NCC(O)CO)c1I (stereo not given)	inactive	–
C=CCCCCCCCCCCC	–	0.0296% [at 3.72 µM] (inactive)
O=C(/C=C/c1ccccc1)NCCO	inactive	–
O=C(c1ccc2c(c1)C(=O)OC2=O)c1ccc2c(c1)C(=O)OC2=O	inactive	–
CCN(CCC#N)c1ccccc1	inactive	–
COc1cc([N+](=O)[O-])ccc1N	inactive	–
COC(/C=C(\C)CCC=C(C)C)OC	inactive	–
CCCCC/C=C/CC(=O)OC	inactive	–
CCOc1ccc(NC(=O)OC(C)C)cc1OCC	inactive	–
CCC(C)N (stereo not given)	inactive	–
Cc1cccc(C(=O)O)c1[N+](=O)[O-]	inactive	–
O=C(O)Cc1cccc(-c2cc(CCCCCCc3ccc(O[C@H]4O[C@H](CO)[C@@H](O)[C@H](O)[C@@H]4O)c(-c4cccc(CC(=O)O)c4)c3)ccc2O[C@H]2O[C@H](CO)[C@@H](O)[C@H](O)[C@@H]2O)c1	inactive	–
O=C1NC2NC(=O)NC2N1 (stereo not given)	inactive	–
O=C(O)C(=O)Nc1cccc(-c2nn[nH]n2)c1	inactive	–
CC(C)c1ccccc1O	inactive	–
CCCCCCCCCCCCCCCC(=O)NCCO	inactive	–
CO[Si](CCCCl)(OC)OC	inactive	–

Compound	outcome	fluorescence, % of fluorescein control
Cc1ccc(S(=O)(=O)NC(=O)NC2CCCCCCC2)cc1	inactive	–
NC(Cc1c[nH]c2ccccc12)C(=O)O (stereo not given)	inactive	–
NC(=O)NNC(N)=O	inactive	–
CCCCCCCCCCCCOC(C)=O	inactive	–
CCC1Nc2cc(Cl)c(S(N)(=O)=O)cc2S(=O)(=O)N1 (stereo not given)	inactive	–
O=[Si]=O	inactive	–
CCCCCCCCCCC	inactive	–
Cc1ccccc1N1CCN(CCc2nnc3n2CCCC3)CC1	inactive	–
C[C@H]1O[C@H](O[C@H]2[C@H](O)[C@@H](O)[C@@H](O[C@H]3[C@H](O)[C@@H](O)[C@H](O)O[C@@H]3CO)O[C@@H]2CO)[C@H](O)[C@@H](O)[C@@H]1N[C@H]1C=C(CO)[C@@H](O)[C@H](O)[C@H]1O	inactive	–
COC(=O)CCC(=O)O	inactive	–
BrC/C=C/CBr	–	-0.0214% [at 18.6 µM] (inactive)
CC(=O)OC(C(=O)c1ccccc1)c1ccccc1 (stereo not given)	inactive	–
C=C(C)C(=O)OC	inactive	–
CCCCCCCCCCCCCC(=O)OC	inactive	–
Nc1ccc(/C=C/c2ccc(N)cc2S(=O)(=O)O)c(S(=O)(=O)O)c1	inactive	–
Cc1c(C(C)C)c(=O)n(-c2ccccc2)n1C	inactive	–
COCC(=O)Nc1c(I)c(C(=O)NCC(O)CO)c(I)c(C(=O)N(C)CC(O)CO)c1I (stereo not given)	–	-0.084% [at 18.6 µM] (inactive)
CC(C)CCCC(C)CC=O (stereo not given)	inactive	–
CC1=NN(c2ccc(S(=O)(=O)O)cc2)C(=O)C1N=Nc1ccccc1 (stereo not given)	inactive	–
CC1(N)CCC(C(C)(C)N)CC1 (stereo not given)	inactive	–
